The whole screen tested about 310,000 compounds, of which about 14,000 (4.5%) showed an effect of 50% or more. Effects have a minus sign here. Many of the other results were omitted from the sample, so strong results are more common in it than they were.
Each compound was assayed against human ether-à-go-go-related gene (hERG) potassium channel (human, UniProt Q12809) (assay: primary screen, population patch clamp on CHO cells stably expressing hERG; higher = less effect of the substance).
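Further: peak tail current of the secondary pulse compared with the same well before compound.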

Sequence of human ether-à-go-go-related gene (hERG) potassium channel (Q12809 whole entry, looked up): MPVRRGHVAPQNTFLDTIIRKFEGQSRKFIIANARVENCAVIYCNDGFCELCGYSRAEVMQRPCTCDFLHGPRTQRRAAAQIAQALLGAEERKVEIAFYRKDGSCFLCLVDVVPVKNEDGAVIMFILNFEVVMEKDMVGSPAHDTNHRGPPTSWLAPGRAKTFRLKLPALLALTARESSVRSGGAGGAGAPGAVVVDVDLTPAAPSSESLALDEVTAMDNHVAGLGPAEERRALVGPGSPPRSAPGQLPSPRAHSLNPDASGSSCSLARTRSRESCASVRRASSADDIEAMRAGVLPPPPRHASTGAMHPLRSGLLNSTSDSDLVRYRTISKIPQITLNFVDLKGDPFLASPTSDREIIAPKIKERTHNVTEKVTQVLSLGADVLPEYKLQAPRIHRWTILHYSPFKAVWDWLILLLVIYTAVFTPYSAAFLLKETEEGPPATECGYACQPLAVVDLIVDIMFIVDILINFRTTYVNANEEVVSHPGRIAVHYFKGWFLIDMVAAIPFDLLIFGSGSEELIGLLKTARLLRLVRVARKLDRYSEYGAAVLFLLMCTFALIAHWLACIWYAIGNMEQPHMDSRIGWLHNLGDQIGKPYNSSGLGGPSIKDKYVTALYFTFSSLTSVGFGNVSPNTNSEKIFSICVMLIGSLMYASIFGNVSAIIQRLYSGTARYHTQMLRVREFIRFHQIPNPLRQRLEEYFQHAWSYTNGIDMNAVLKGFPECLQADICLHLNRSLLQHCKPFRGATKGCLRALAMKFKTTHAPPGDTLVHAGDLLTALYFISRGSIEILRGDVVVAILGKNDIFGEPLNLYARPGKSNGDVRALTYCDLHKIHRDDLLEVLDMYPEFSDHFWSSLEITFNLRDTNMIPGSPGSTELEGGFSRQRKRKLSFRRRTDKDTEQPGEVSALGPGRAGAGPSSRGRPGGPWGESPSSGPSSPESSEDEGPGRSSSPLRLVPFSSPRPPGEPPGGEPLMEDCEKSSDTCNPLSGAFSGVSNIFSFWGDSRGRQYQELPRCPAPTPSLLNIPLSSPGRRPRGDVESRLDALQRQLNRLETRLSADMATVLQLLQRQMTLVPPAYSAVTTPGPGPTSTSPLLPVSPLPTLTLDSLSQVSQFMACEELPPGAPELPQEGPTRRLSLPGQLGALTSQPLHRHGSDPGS

SMILES | hERG current change (%, negative = inhibition) at 10uM [%]
CC(=O)O.Cc1ccc(C2C(C(=O)c3cccs3)=C(O)C(=O)N2c2ccc(S(N)(=O)=O)cc2)cc1 (centres unmarked) | 16.5
CCn1c(SCC(=O)Nc2ccc3c(c2)OCCO3)nnc1-c1ccncc1 | 0.979
CNc1c([N+](=O)[O-])cnn1-c1ccccn1 | -15.5
N#CCCOC1(C#CCN2CCCC2)CCCCC1 | 19.6
O=C(C1=C[C@H](c2csc3ccccc23)C[C@H](OCc2ccc(CO)cc2)O1)N1CCOCC1 | -59.2
Cc1cccc(C(=O)N2CCCC(c3nc(-c4ccc(C)o4)no3)C2)c1 (centres unmarked) | -27.7
CCCCCOc1ccc2oc(=O)c3c(c2c1)CCCN3C(=O)CN1CCCC(C(=O)OCC)C1 (centres unmarked) | -0.3
Cc1ccc(S(=O)(=O)Nc2cccc(C(=O)NC3CCN(Cc4ccccc4)CC3)c2)cc1F | -80.6
Cc1cc(=O)[nH]c(SCC(=O)NCCOc2ccccc2)n1 | 1.39
CCOC(=O)C1CCN(C(=O)c2sc3nc(C)nc(N4CCC(C)CC4)c3c2C)CC1 | -52.7
O=C(CSc1nc2ccccc2c(=O)n1Cc1ccc(F)cc1)NCc1cccs1 | -14
O=C(Nc1ccc(F)cc1F)c1cncc(Br)c1 | -3.88
Cc1c(C(C)NC(=O)Nc2ccc(F)cc2F)cnn1C (centres unmarked) | 15.2
Cc1ccc2nc(N3CCN(C=O)CC3)nc(-c3ccccc3)c2c1 | -56
CNC(=O)Nc1ccc(C2SCCS2)cc1 | 7.02
CCN(c1ccccc1)S(=O)(=O)c1ccc(Cl)c(NC(=O)CN(C)C2CCN(C)CC2)c1 | -38.8
NS(=O)(=O)c1ccc(NC(=O)COC(=O)CCC2CCCCC2)cc1 | -5.65
CC(C)Cn1c(/C=C/c2ccccc2)nc2ccccc21 | -42.2
C#CCOC(=O)C[N+](C)(C)C/C=C/c1ccccc1.[Cl-] | 10.4
COc1ccc(OC)c(C2CC(=O)c3c([nH]c(C(=O)OCC4CCCO4)c3C)C2)c1 (centres unmarked) | 3.54

SMILES | hERG current change (%, negative = inhibition) at 10uM [%]
COc1ccc(CN(CC2CCC(C(=O)O)CC2)C(=S)Nc2cc(C)cc(C)c2)cc1 (centres unmarked) | 19.6
O=[N+]([O-])c1ccc2cn(-c3ccccc3)nc2c1 | -0.226
CCC(=O)Oc1ccc2c(C)cc(=O)oc2c1C | 0.0333
CC(=O)c1ccc(C(=O)N(CCN(C)C)c2nc3c(Cl)cccc3s2)cc1.Cl | -48.6
COc1ccc(-n2c3c(cc(C(=O)N4CCC(C)CC4)c2=O)C(=O)CC(C)(C)C3)cc1 | -2.69
O=C(CSc1ccc2nnc(-c3cccc(F)c3)n2n1)NCc1ccco1 | -65.5
Cc1ccc(S(=O)(=O)N(C)C)cc1NC(=O)C(C)Sc1ccccc1 (centres unmarked) | -6.74
Cc1occc1-c1nnc(SCc2cc(=O)n3cc(Br)ccc3n2)n1C | -47.7
CCOC(=O)c1c(CN2CCCCC2C)oc2ccc(OC)cc12.Cl (centres unmarked) | -58.9
COc1cccc(-c2cccc(NC(=O)C3CCN(Cc4cccc(C)n4)CC3)c2)c1 | -80.1
O=C(CN1C(=O)COCC1=O)N1CCOCC1 | 3.2
Cc1cccc(NS(=O)(=O)c2ccc(C(=O)NCCCN3CCCC3=O)cc2)c1C | 4.04
Cc1ccc2occ(CN3CCN(Cc4ccccc4)CC3)c(=O)c2c1 | -45.9
COc1ccc(CC(=O)N2CCN(c3ccccc3)CC2)cc1OC | 18.4
COc1ccccc1Nc1nc(C)cc(=O)[nH]1 | -7.91
Cc1cc(C)n(CCC(=O)Nc2ccc3c(c2)OCCO3)n1 | 17.1
N/C(=N\OC(=O)c1cccnc1)c1ccc(Cl)cc1Cl | 12.7
O=[N+]([O-])c1ccc(N2CCOCC2)c2cccnc12 | -25
CC(C)CNC(=O)CN(c1ccccc1)S(=O)(=O)c1ccccc1[N+](=O)[O-] | 2.38
O=S1(=O)[C@H]2C[C@@H]3C=C[C@@]2(CN1Cc1ccc(F)cc1)O3 | -25.2

SMILES | hERG current change (%, negative = inhibition) at 10uM [%]
COc1ccc(NC(=O)c2cc([N+](=O)[O-])ccc2NC(=O)CNC2CCCCC2C)c(OC)c1 (centres unmarked) | -76.3
O=C(NC1CCCCC1)N1CCN(C(=O)c2ccco2)CC1 | -6.24
CN(C)c1nc(N(C)C)nc(N(C#N)CCOc2ccccc2)n1 | -4.58
COc1cc(C(=O)OCC(=O)N2CC(C)OC(C)C2)cc(OC)c1OC (centres unmarked) | 33
COc1ccc(C2/C(=C(/O)c3ccccc3)C(=O)C(=O)N2c2ncccn2)cc1OC (centres unmarked) | 7.54
Cl.N=c1sccn1CC(=O)NC(c1ccccc1)c1ccccc1 | -63.3
O=C(c1ccco1)N1CCN(C(=S)Nc2cccc([N+](=O)[O-])c2)CC1 | -63.3
CCn1ccnc1[C@@H]1C[C@H]2CN(c3ccccc3OC)C(=O)[C@]23CCCN13 | 19.8
Cc1nc(SCC(=O)Nc2ccc(CN3CCCC3)cc2)c2c(C)c(C)sc2n1 | -35.3
C=C(C)CSc1nnc(-c2ccccc2)n1N | -1.72
Cc1nc(Nc2ccccc2C(F)(F)F)sc1C(=O)N(C)C | 21.7
CCn1nc(C)c(Br)c1C(=O)Sc1ccccc1Cl | 21.2
CCn1cnc2cc(NCc3cccc(OC)c3O)ccc21 | -5.91
COCCNS(=O)(=O)c1ccc(Cl)c(C(=O)NC2CCN(Cc3ccccc3)CC2)c1 | -1.21
CCCCOc1ccc(CSC(=N)N)cc1[N+](=O)[O-].Cl | -64.1
CCOC(=O)c1c(NC(=O)CSc2nc3c(c(=O)n(C)c(=O)n3C)n2C(C)C)sc(C)c1C | -0.527
COc1ccc(NS(=O)(=O)c2cccc(C(=O)NCC3CCCO3)c2)cc1 (centres unmarked) | -0.415
OCCC1CN(Cc2cccn2-c2ccccn2)CCN1C1CCCCC1 (centres unmarked) | -57.1
ClCc1nc2ccccc2n1Cc1ccccc1 | 10.6
